# From publication PMC7862700, “An all-to-all approach to the identification of sequence-specific readers for epigenetic DNA modifications on cytosine”
# Assays:
# Assay in all cases: DAPPL (digital affinity profiling via proximity ligation, sequencing); 10 mM Tris-HCl pH 7.5, 50 mM NaCl, 1 mM DTT, 4% glycerol, room temperature, 30 min; GST-TFs on glutathione beads, 16-mer random dsDNA library, 0.1% formaldehyde crosslink after washing; high values mean tight binding
# FLI1 = molecular target: T1, FLI1 (Homo sapiens, UniProt Q01543 1-452); conditions: protein: recombinant; tags: N-terminal GST; dsDNA, one strand shown
# T1 sequence: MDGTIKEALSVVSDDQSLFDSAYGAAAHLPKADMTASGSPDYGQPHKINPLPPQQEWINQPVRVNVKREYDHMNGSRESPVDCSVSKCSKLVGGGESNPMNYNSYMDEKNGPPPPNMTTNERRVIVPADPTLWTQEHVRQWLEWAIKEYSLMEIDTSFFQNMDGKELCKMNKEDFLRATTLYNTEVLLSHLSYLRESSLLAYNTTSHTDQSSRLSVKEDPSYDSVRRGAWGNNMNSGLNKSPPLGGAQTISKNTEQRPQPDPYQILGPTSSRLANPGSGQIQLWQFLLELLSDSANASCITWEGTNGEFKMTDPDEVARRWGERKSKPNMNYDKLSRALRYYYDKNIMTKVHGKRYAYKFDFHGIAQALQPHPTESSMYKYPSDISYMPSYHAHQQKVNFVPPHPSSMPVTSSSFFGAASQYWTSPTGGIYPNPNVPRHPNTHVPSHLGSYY
# Procedure, shortened: (§1)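 Pools of DNA-barcoded human transcription factors, expressed in yeast as GST fusions on glutathione beads and combined with a tag-only sample, were incubated with 200 nmole of a 16-mer random double-stranded DNA library. Incubation took 30 min at room temperature in Tris/NaCl/DTT/glycerol buffer and was followed by washing, 0.1% formaldehyde crosslinking, proximity ligation (BsaI/T4 ligase, 1 h, 37 °C), PCR amplification and sequencing on an Illumina NextSeq500. Binding signal is the ratio of a hexamer's read frequency for a factor to its frequency for the tag-only sample.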
# ELK1 = molecular target: T2, ELK1 (Homo sapiens, UniProt P19419 1-428); conditions: protein: recombinant; tags: N-terminal GST; dsDNA, one strand shown
# T2 sequence: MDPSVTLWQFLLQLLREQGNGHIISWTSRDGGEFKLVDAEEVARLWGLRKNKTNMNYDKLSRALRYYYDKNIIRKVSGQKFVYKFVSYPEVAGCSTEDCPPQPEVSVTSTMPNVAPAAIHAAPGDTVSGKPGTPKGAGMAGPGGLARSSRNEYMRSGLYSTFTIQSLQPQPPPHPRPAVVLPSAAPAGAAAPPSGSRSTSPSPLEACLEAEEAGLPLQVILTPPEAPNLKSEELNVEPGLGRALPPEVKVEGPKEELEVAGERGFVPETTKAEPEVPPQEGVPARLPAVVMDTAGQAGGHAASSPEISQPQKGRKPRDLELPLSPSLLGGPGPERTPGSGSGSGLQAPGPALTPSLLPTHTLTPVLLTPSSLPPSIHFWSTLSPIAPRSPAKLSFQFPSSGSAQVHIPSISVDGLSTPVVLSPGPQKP
# Procedure, shortened: as §1
# GABPA = molecular target: T3, GABPA (Homo sapiens, UniProt Q06546 1-454); conditions: protein: recombinant; tags: N-terminal GST; dsDNA, one strand shown
# T3 sequence: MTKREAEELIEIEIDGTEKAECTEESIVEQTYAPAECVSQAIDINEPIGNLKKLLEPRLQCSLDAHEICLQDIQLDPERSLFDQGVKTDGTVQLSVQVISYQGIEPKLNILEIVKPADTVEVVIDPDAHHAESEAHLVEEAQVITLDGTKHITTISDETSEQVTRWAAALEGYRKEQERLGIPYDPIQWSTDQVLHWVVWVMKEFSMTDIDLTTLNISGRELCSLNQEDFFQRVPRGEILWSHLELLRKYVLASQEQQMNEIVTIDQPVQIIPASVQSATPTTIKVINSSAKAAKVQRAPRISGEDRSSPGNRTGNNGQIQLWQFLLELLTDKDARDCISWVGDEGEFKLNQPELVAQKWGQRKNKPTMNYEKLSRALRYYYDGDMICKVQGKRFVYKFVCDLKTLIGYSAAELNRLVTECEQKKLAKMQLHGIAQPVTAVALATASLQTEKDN
# Procedure, shortened: as §1
# ERG = molecular target: T4, ERG (Homo sapiens, UniProt P11308 1-479); conditions: protein: recombinant; tags: N-terminal GST; dsDNA, one strand shown
# T4 sequence: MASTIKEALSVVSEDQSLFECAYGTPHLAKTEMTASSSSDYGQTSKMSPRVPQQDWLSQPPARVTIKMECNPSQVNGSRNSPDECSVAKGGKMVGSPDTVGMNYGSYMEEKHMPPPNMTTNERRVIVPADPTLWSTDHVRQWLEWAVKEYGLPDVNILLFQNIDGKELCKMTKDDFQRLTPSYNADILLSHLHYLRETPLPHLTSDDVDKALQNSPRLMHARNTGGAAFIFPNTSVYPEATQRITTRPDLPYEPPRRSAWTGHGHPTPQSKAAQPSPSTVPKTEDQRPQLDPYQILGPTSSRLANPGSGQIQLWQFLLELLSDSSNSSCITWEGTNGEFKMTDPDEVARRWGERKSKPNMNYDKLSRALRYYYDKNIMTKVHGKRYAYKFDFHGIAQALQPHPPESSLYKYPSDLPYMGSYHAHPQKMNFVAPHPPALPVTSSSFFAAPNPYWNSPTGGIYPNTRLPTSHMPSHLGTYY
# Procedure, shortened: as §1
# ELF1 = ELF1 (Homo sapiens, UniProt P32519 1-619); conditions: protein: recombinant; tags: N-terminal GST; dsDNA, one strand shown
# Procedure, shortened: as §1
# EHF = molecular target: T5, EHF (Homo sapiens, UniProt Q9NZC4 1-300); conditions: protein: recombinant; tags: N-terminal GST; dsDNA, one strand shown
# T5 sequence: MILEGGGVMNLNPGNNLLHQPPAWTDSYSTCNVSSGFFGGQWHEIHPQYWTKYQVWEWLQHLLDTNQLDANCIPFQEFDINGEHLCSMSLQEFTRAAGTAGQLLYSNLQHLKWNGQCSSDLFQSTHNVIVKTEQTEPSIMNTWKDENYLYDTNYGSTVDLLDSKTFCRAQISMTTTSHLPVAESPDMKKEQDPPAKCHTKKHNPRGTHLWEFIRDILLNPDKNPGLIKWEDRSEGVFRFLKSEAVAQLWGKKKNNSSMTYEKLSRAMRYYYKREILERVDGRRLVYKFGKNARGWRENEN
# Procedure, shortened: as §1
# SPI1 = SPI1 (Homo sapiens, UniProt P17947 1-270); conditions: protein: recombinant; tags: N-terminal GST; dsDNA, one strand shown
# Procedure, shortened: as §1
# SPIB = SPIB (Homo sapiens, UniProt Q01892 1-262); conditions: protein: recombinant; tags: N-terminal GST; dsDNA, one strand shown
# Procedure, shortened: as §1
# ELK3 = molecular target: T6, ELK3 (Homo sapiens, UniProt P41970 1-407); conditions: protein: recombinant; tags: N-terminal GST; dsDNA, one strand shown
# T6 sequence: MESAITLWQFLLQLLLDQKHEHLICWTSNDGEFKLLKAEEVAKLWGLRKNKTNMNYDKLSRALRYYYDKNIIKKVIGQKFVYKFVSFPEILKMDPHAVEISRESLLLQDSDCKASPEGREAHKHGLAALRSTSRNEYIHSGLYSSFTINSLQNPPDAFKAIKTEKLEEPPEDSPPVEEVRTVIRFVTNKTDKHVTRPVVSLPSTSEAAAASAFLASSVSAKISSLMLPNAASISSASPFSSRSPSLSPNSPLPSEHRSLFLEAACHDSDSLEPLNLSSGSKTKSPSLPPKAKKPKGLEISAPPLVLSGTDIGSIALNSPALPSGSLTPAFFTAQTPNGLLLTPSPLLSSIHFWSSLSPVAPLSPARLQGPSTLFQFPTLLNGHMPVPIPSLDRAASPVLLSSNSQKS
# Procedure, shortened: as §1
# FEV = molecular target: T7, FEV (Homo sapiens, UniProt Q99581 1-238); conditions: protein: recombinant; tags: N-terminal GST; dsDNA, one strand shown
# T7 sequence: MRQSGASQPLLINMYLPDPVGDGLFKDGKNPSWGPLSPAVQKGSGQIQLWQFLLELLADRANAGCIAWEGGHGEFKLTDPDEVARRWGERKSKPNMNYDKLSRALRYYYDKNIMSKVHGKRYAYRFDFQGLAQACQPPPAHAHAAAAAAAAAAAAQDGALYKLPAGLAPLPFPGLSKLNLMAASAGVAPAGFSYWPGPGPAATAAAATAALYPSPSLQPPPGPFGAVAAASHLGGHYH
# Procedure, shortened: as §1
# ETV5 = ETV5 (Homo sapiens, UniProt P41161 1-510); conditions: protein: recombinant; tags: N-terminal GST; dsDNA, one strand shown
# Procedure, shortened: as §1
# HSF1 = HSF1 (Homo sapiens, UniProt Q00613 1-529); conditions: protein: recombinant; tags: N-terminal GST; chain copies: 3; dsDNA, one strand shown
# Procedure, shortened: as §1
# SPIC = molecular target: T8, SPIC (Homo sapiens, UniProt Q8N5J4 1-248); conditions: protein: recombinant; tags: N-terminal GST; dsDNA, one strand shown
# T8 sequence: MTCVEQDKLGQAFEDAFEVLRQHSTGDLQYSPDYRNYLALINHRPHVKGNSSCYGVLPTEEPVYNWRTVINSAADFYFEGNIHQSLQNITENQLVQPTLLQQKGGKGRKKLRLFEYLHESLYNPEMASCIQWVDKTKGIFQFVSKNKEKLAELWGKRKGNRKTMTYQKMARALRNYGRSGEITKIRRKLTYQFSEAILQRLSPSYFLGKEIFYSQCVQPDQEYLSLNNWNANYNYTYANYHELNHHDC
# Procedure, shortened: as §1
# ELF4 = ELF4 (Homo sapiens, UniProt Q99607 1-663); conditions: protein: recombinant; tags: N-terminal GST; dsDNA, one strand shown
# Procedure, shortened: as §1
# ELK4 = molecular target: T9, ELK4 (Homo sapiens, UniProt P28324-2 1-405); conditions: protein: recombinant; tags: N-terminal GST; dsDNA, one strand shown
# T9 sequence: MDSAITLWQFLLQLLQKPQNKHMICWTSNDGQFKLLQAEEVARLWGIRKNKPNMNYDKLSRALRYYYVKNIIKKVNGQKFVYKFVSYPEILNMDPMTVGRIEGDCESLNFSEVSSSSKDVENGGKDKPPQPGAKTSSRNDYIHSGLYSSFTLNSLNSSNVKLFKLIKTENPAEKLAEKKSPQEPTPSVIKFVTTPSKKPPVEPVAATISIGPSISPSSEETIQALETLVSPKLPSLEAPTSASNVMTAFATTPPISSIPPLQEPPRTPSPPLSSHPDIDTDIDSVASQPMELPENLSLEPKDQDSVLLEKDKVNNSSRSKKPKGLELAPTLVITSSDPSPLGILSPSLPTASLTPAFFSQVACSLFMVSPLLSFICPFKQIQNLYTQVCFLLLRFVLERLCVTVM
# Procedure, shortened: as §1
# ETV2 = molecular target: T10, ETV2 (Homo sapiens, UniProt O00321 1-342); conditions: protein: recombinant; tags: N-terminal GST; dsDNA, one strand shown
# T10 sequence: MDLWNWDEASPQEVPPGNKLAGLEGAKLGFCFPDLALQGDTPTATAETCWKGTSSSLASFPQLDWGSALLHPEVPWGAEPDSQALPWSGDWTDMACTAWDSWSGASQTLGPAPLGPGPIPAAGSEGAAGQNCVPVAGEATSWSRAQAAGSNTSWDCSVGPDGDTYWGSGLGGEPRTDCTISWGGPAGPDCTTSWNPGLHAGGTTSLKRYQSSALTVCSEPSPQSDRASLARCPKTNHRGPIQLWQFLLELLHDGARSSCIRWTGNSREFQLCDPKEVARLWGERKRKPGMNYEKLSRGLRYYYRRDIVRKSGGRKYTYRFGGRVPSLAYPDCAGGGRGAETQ
# Procedure, shortened: as §1
# ELF3 = molecular target: T11, ELF3 (Homo sapiens, UniProt P78545 1-371); conditions: protein: recombinant; tags: N-terminal GST; dsDNA, one strand shown
# T11 sequence: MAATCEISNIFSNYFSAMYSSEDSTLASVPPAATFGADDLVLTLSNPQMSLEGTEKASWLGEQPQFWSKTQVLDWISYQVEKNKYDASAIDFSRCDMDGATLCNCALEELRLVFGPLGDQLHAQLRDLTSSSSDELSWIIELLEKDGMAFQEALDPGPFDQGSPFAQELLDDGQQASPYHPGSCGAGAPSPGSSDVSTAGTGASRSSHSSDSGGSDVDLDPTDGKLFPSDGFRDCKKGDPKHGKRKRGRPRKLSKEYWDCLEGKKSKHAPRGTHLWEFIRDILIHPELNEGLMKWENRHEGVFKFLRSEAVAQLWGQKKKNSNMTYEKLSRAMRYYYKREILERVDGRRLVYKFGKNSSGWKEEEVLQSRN
# Procedure, shortened: as §1
# CRX = CRX (Homo sapiens, UniProt O43186 1-299); conditions: protein: recombinant; tags: N-terminal GST; dsDNA, one strand shown
# Procedure, shortened: as §1
# ETV1 = ETV1 (Homo sapiens, UniProt P50549 1-477); conditions: protein: recombinant; tags: N-terminal GST; dsDNA, one strand shown
# Procedure, shortened: as §1
# Chain of ETV1 (P50549 whole entry): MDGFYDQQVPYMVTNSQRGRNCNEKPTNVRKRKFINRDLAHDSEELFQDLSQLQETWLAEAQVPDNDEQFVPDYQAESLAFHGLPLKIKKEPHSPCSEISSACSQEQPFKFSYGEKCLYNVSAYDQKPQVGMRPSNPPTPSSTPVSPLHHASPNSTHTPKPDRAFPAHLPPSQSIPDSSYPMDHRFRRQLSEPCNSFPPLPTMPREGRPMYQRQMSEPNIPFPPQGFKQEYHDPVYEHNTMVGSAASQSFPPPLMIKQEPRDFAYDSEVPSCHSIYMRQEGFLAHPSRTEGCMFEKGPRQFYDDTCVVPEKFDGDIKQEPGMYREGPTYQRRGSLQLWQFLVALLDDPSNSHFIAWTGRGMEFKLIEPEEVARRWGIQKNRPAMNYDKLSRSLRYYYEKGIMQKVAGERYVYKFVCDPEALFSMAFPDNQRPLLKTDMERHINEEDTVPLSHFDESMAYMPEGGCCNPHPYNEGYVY
# Chain of CRX (O43186 whole entry): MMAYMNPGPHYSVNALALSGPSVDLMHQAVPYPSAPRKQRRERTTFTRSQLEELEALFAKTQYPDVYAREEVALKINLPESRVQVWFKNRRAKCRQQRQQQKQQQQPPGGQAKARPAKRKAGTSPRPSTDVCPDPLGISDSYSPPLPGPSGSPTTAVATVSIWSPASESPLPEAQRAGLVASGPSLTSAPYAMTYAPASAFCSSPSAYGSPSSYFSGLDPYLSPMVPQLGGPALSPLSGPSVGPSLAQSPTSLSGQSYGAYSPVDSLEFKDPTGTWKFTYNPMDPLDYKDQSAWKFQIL
# Chain of ETV5 (P41161 whole entry): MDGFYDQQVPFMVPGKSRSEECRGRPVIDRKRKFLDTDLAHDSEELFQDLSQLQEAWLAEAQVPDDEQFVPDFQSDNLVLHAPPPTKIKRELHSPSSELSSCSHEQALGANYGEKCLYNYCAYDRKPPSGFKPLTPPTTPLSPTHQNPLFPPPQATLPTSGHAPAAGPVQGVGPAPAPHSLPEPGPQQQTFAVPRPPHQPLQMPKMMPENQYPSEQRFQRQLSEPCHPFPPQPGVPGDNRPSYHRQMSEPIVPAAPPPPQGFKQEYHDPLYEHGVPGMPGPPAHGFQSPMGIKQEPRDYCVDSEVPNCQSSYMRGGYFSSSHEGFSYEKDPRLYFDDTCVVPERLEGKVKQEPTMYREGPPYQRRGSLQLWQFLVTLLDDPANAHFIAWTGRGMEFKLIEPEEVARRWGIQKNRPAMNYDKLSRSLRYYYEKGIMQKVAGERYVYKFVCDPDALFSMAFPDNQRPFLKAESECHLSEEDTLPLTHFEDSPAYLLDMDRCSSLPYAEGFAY
# Chain of SPIB (Q01892 whole entry): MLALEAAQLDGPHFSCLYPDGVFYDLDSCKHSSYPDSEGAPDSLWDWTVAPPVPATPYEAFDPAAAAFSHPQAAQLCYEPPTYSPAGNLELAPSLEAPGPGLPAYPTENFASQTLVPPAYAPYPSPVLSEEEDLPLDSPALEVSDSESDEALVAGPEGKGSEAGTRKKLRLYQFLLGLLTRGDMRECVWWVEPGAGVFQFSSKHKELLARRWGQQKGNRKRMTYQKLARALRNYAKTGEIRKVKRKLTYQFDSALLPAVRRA
# Chain of ELF1 (P32519 whole entry): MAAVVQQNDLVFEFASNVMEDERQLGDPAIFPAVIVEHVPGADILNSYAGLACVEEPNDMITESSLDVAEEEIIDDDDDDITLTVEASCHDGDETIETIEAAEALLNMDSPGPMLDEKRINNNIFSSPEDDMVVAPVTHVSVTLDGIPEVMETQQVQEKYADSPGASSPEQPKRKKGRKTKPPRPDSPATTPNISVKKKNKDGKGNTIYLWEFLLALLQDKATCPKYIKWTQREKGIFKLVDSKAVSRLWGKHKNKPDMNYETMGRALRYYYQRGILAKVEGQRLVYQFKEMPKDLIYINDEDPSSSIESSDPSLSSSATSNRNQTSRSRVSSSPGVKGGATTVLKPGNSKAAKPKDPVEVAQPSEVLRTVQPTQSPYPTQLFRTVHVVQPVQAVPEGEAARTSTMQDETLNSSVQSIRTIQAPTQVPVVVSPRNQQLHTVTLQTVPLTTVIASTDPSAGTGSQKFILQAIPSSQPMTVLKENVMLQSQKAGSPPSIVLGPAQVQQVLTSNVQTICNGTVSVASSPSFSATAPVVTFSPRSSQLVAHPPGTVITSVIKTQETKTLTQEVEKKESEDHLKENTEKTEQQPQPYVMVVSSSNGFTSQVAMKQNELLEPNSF
# Chain of HSF1 (Q00613 whole entry): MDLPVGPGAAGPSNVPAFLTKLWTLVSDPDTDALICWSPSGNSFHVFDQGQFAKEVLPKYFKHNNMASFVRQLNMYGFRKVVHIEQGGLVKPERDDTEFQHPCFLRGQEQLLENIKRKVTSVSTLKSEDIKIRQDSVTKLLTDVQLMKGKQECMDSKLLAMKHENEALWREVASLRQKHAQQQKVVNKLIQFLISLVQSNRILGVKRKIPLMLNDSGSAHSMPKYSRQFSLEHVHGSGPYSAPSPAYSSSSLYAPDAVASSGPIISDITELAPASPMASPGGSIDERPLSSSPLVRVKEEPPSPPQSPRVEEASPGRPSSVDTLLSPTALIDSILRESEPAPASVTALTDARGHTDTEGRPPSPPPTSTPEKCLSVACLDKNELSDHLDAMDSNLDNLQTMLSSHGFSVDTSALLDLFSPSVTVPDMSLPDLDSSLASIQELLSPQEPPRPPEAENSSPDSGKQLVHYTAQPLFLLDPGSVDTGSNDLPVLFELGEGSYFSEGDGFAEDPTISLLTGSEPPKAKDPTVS
# Chain of ELF4 (Q99607 whole entry): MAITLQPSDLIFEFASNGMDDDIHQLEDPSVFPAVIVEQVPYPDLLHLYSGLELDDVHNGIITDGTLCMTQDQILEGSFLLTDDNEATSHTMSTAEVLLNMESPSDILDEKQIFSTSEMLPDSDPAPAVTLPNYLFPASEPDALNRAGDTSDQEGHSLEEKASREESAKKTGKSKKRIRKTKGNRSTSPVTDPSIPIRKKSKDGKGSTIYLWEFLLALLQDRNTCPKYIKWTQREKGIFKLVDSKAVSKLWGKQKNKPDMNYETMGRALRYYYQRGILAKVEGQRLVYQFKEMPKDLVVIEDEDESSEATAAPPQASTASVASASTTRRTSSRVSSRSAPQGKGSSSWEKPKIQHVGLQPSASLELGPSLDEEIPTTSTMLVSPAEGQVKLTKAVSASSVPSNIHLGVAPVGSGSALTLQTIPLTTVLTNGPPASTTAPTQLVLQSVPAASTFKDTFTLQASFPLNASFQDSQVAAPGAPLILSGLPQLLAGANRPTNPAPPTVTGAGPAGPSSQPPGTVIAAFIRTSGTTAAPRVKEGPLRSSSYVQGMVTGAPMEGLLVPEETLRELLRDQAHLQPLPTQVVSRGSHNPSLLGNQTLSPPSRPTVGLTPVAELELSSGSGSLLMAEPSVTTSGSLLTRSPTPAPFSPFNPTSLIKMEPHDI
sequence,measurement,setting,value
ATTTTA,binding signal,FLI1,"1.32 fold enrichment (6-mer frequency, TF over GST control)"
same,binding signal,ELK1,"1.16 fold enrichment (6-mer frequency, TF over GST control)"
same,binding signal,GABPA,"1.3 fold enrichment (6-mer frequency, TF over GST control)"
same,binding signal,ERG,"1.29 fold enrichment (6-mer frequency, TF over GST control)"
same,binding signal,ELF1,"1.29 fold enrichment (6-mer frequency, TF over GST control)"
same,binding signal,EHF,"1.32 fold enrichment (6-mer frequency, TF over GST control)"
same,binding signal,SPI1,"1.34 fold enrichment (6-mer frequency, TF over GST control)"
same,binding signal,SPIB,"1.35 fold enrichment (6-mer frequency, TF over GST control)"
same,binding signal,ELK3,"1.31 fold enrichment (6-mer frequency, TF over GST control)"
same,binding signal,FEV,"1.25 fold enrichment (6-mer frequency, TF over GST control)"
same,binding signal,ETV5,"1.23 fold enrichment (6-mer frequency, TF over GST control)"
same,binding signal,HSF1,"1.45 fold enrichment (6-mer frequency, TF over GST control)"
same,binding signal,SPIC,"1.36 fold enrichment (6-mer frequency, TF over GST control)"
same,binding signal,ELF4,"1.32 fold enrichment (6-mer frequency, TF over GST control)"
same,binding signal,ELK4,"1.37 fold enrichment (6-mer frequency, TF over GST control)"
same,binding signal,ETV2,"1.29 fold enrichment (6-mer frequency, TF over GST control)"
same,binding signal,ELF3,"1.23 fold enrichment (6-mer frequency, TF over GST control)"
same,binding signal,CRX,"1.83 fold enrichment (6-mer frequency, TF over GST control)"
same,binding signal,ETV1,"1.25 fold enrichment (6-mer frequency, TF over GST control)"
